Binding signal data for 14 sequences are collected here from article PMC11006913.

Assay in all cases: PBM; 200 nM protein, PBS
What all share (settings): dsDNA, one strand shown

In assay [1] the target is CRX (Homo sapiens, UniProt O43186 26-111).
Assay [2] deals with CRX (Homo sapiens, UniProt O43186 26-111, R41L).
The target in assay [3] is CRX (Homo sapiens, UniProt O43186 26-111, E42D).
Assay [4] deals with T1, NKX2-4 (Homo sapiens, UniProt Q9H2Z4 175-261, P217L).
T1 sequence: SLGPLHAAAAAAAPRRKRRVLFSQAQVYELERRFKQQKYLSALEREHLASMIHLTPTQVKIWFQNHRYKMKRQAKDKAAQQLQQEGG

For assay [5], the target named is HOXA4 (Homo sapiens, UniProt Q00056 201-287, W262R).
Chain of HOXA4 (Homo sapiens, UniProt Q00056 201-287, W262R) (Q00056 201-287 W262R): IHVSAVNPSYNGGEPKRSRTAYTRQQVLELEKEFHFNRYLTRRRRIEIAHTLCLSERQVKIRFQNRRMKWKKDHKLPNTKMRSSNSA
Assay [6] addresses HOXC9 (Homo sapiens, UniProt P31274 178-260, K195R).
Assay [7] deals with T2, NKX2-4 (Homo sapiens, UniProt Q9H2Z4 175-261, T231S).
T2 sequence: T1 sequence with L43P, T57S

Assay [8] concerns the target T3, NKX2-4 (Homo sapiens, UniProt Q9H2Z4 175-261).
T3 sequence: T1 sequence with L43P

For assay [9], the target named is HOXA4 (Homo sapiens, UniProt Q00056 201-287, R217L).
Chain of HOXA4 (Homo sapiens, UniProt Q00056 201-287, R217L) (Q00056 201-287 R217L): as the sequence (Q00056 201-287 W262R) above, with R17L, R62W counted along it
Assay [10] addresses HOXC9 (Homo sapiens, UniProt P31274 178-260).
Assay [11] has as its target MSX2 (Homo sapiens, UniProt P35548 130-214, R199I).
Assay [12] concerns the target HOXC9 (Homo sapiens, UniProt P31274 178-260, R193K).
In assay [13] the target is HOXA4 (Homo sapiens, UniProt Q00056 201-287).
Chain of HOXA4 (Homo sapiens, UniProt Q00056 201-287) (Q00056 201-287): as the sequence (Q00056 201-287 W262R) above, with R62W counted along it
In assay [14] the target is MSX2 (Homo sapiens, UniProt P35548 130-214).
Chain of MSX2 (Homo sapiens, UniProt P35548 130-214) (P35548 130-214): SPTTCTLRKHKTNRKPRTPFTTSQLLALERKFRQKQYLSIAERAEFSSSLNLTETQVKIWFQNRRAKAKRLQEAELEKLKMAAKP
Assay [15] has as its target T4, NKX2-4 (Homo sapiens, UniProt Q9H2Z4 175-261, R246Q).
T4 sequence: T1 sequence with L43P, R72Q

For assay [16], the target named is HOXC9 (Homo sapiens, UniProt P31274 178-260, R222W).
Chain of HOXC9 (Homo sapiens, UniProt P31274 178-260, R222W) (P31274 178-260 R222W): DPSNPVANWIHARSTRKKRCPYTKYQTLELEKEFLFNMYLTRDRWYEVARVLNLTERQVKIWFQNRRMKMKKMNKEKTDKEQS
Assay [17] addresses MSX2 (Homo sapiens, UniProt P35548 130-214, F161Y).
The target in assay [18] is HOXA4 (Homo sapiens, UniProt Q00056 201-287, W262F).
Chain of HOXA4 (Homo sapiens, UniProt Q00056 201-287, W262F) (Q00056 201-287 W262F): as the sequence (Q00056 201-287 W262R) above, with R62F counted along it
The target of a further assay is PITX2 (Homo sapiens, UniProt Q99697 72-157).
For assay [19], the target named is T5, PAX4 (Homo sapiens, UniProt O43316 9-242, R200K).
T5 sequence: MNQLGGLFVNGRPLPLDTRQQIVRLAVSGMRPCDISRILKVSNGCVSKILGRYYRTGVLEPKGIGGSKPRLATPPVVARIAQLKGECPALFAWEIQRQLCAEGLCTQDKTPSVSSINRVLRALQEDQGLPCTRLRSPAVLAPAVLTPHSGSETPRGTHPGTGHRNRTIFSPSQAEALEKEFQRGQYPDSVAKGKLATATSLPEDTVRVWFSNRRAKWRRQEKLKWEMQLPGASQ

Assay [20] concerns the target T6, PAX4 (Homo sapiens, UniProt O43316 9-242).
T6 sequence: T5 sequence with K192R

The target in assay [21] is HOXB6 (Homo sapiens, UniProt P17509 132-218, K202E).
Chain of HOXB6 (Homo sapiens, UniProt P17509 132-218, K202E) (P17509 132-218 K202E): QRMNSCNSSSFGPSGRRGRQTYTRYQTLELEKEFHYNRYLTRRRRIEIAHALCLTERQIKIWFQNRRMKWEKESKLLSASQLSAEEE
The target in assay [22] is HOXA2 (Homo sapiens, UniProt O43364 129-215, R185T).
Chain of HOXA2 (Homo sapiens, UniProt O43364 129-215, R185T) (O43364 129-215 R185T): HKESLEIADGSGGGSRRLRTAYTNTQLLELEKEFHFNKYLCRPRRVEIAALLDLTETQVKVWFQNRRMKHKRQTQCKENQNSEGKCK
Assay [23] addresses ALX3 (Homo sapiens, UniProt O95076 139-225, N203Q).
In assay [24] the target is T7, PAX4 (Homo sapiens, UniProt O43316 9-242, R200Q).
T7 sequence: T5 sequence with K192Q

The target in assay [25] is HOXA2 (Homo sapiens, UniProt O43364 129-215, R185K).
Chain of HOXA2 (Homo sapiens, UniProt O43364 129-215, R185K) (O43364 129-215 R185K): as the sequence (O43364 129-215 R185T) above, with T57K counted along it
Assay [26] concerns the target T8, PAX4 (Homo sapiens, UniProt O43316 9-242, F177V).
T8 sequence: T5 sequence with F169V, K192R

In assay [27] the target is ALX3 (Homo sapiens, UniProt O95076 139-225).
Chain of ALX3 (Homo sapiens, UniProt O95076 139-225) (O95076 139-225): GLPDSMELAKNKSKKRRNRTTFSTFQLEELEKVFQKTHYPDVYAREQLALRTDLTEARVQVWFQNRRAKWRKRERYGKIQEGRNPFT
The target in assay [28] is T9, PAX4 (Homo sapiens, UniProt O43316 9-242, F177Y).
T9 sequence: T5 sequence with F169Y, K192R

Assay [29] deals with PROP1 (Homo sapiens, UniProt O75360 56-141).
Chain of PROP1 (Homo sapiens, UniProt O75360 56-141) (O75360 56-141): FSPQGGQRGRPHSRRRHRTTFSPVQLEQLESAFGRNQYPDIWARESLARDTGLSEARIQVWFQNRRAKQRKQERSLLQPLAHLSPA
Assay [30] addresses PROP1 (Homo sapiens, UniProt O75360 56-141, R99H).
Assay [31] has as its target ALX3 (Homo sapiens, UniProt O95076 139-225, L168Q).
The target in assay [32] is ALX3 (Homo sapiens, UniProt O95076 139-225, L168V).
Chain of ALX3 (Homo sapiens, UniProt O95076 139-225, L168V) (O95076 139-225 L168V): as the sequence (O95076 139-225) above, with L30V counted along it
Assay [33] concerns the target PROP1 (Homo sapiens, UniProt O75360 56-141, F88S).
Assay [34] deals with T10, PAX4 (Homo sapiens, UniProt O43316 9-242, R227W).
T10 sequence: T5 sequence with K192R, R219W

Assay [35] addresses HOXA2 (Homo sapiens, UniProt O43364 129-215, Y150S).
Assay [36] has as its target ALX3 (Homo sapiens, UniProt O95076 139-225, N203S).
Assay [37] concerns the target HOXA2 (Homo sapiens, UniProt O43364 129-215).
Assay [38] deals with HOXB6 (Homo sapiens, UniProt P17509 132-218).
Chain of HOXB6 (Homo sapiens, UniProt P17509 132-218) (P17509 132-218): as the sequence (P17509 132-218 K202E) above, with E71K counted along it

Where a chain is given by its changes, count along the chain named.

Chain of CRX (Homo sapiens, UniProt O43186 26-111) (O43186 26-111): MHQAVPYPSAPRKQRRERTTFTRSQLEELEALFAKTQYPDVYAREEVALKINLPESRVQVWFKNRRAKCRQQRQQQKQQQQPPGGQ
Chain of CRX (Homo sapiens, UniProt O43186 26-111, R41L) (O43186 26-111 R41L): as the sequence (O43186 26-111) above, with R16L counted along it
Chain of CRX (Homo sapiens, UniProt O43186 26-111, E42D) (O43186 26-111 E42D): as the sequence (O43186 26-111) above, with E17D counted along it
Chain of HOXC9 (Homo sapiens, UniProt P31274 178-260, R193K) (P31274 178-260 R193K): as the sequence (P31274 178-260 R222W) above, with R16K, W45R counted along it
Chain of ALX3 (Homo sapiens, UniProt O95076 139-225, L168Q) (O95076 139-225 L168Q): as the sequence (O95076 139-225) above, with L30Q counted along it
Chain of PROP1 (Homo sapiens, UniProt O75360 56-141, F88S) (O75360 56-141 F88S): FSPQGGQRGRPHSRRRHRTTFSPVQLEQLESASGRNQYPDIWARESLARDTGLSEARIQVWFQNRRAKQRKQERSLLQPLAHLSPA
Chain of HOXA2 (Homo sapiens, UniProt O43364 129-215) (O43364 129-215): as the sequence (O43364 129-215 R185T) above, with T57R counted along it
Chain of MSX2 (Homo sapiens, UniProt P35548 130-214, F161Y) (P35548 130-214 F161Y): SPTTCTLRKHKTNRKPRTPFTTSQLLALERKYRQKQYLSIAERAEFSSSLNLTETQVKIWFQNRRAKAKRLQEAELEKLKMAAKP
Chain of HOXC9 (Homo sapiens, UniProt P31274 178-260, K195R) (P31274 178-260 K195R): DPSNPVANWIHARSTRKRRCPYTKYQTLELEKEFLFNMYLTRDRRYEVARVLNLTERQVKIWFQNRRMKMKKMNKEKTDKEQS
Chain of ALX3 (Homo sapiens, UniProt O95076 139-225, N203Q) (O95076 139-225 N203Q): as the sequence (O95076 139-225) above, with N65Q counted along it
Chain of HOXA2 (Homo sapiens, UniProt O43364 129-215, Y150S) (O43364 129-215 Y150S): as the sequence (O43364 129-215 R185T) above, with Y22S, T57R counted along it
Chain of ALX3 (Homo sapiens, UniProt O95076 139-225, N203S) (O95076 139-225 N203S): as the sequence (O95076 139-225) above, with N65S counted along it
Chain of HOXC9 (Homo sapiens, UniProt P31274 178-260) (P31274 178-260): as the sequence (P31274 178-260 R222W) above, with W45R counted along it
Chain of PROP1 (Homo sapiens, UniProt O75360 56-141, R99H) (O75360 56-141 R99H): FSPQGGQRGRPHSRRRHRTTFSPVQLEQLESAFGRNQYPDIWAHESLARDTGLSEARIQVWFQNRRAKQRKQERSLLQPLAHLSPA
Chain of MSX2 (Homo sapiens, UniProt P35548 130-214, R199I) (P35548 130-214 R199I): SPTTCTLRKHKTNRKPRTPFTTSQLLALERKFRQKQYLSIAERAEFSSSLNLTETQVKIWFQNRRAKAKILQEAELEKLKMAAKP

Regarding AGGCTTAA, the binding signal with CRX [1] was 12.8 upbm affinity estimate (log intensity, higher = more binding, comparable within an allelic series); in the assay with CRX [2], 12.1 upbm affinity estimate (log intensity, higher = more binding, comparable within an allelic series).
For the sequence GAAATCCA, the binding signal in the assay with CRX [1] is 10.7 upbm affinity estimate (log intensity, higher = more binding, comparable within an allelic series); in the assay with CRX [3] it was 10.4 upbm affinity estimate (log intensity, higher = more binding, comparable within an allelic series); with CRX [2], 10.6 upbm affinity estimate (log intensity, higher = more binding, comparable within an allelic series).
Take CACCAGTC: the binding signal with CRX [1] was 8.16 upbm affinity estimate (log intensity, higher = more binding, comparable within an allelic series); in the assay with CRX [3], 8.23 upbm affinity estimate (log intensity, higher = more binding, comparable within an allelic series); in the assay with CRX [2], 8.2 upbm affinity estimate (log intensity, higher = more binding, comparable within an allelic series).
On to GCGACCGC, for which the binding signal with NKX2-4 [4] is 9.58 upbm affinity estimate (log intensity, higher = more binding, comparable within an allelic series); with HOXA4 [5], 9.61 upbm affinity estimate (log intensity, higher = more binding, comparable within an allelic series); with HOXC9 [6] it was 9.65 upbm affinity estimate (log intensity, higher = more binding, comparable within an allelic series); with NKX2-4 [7], 9.41 upbm affinity estimate (log intensity, higher = more binding, comparable within an allelic series); with NKX2-4 [8], 9.53 upbm affinity estimate (log intensity, higher = more binding, comparable within an allelic series); with HOXA4 [9] it was 9.65 upbm affinity estimate (log intensity, higher = more binding, comparable within an allelic series). Also, the binding signal with HOXC9 [10] was 9.71 upbm affinity estimate (log intensity, higher = more binding, comparable within an allelic series); with MSX2 [11] it was 9.49 upbm affinity estimate (log intensity, higher = more binding, comparable within an allelic series); with HOXC9 [12] it was 9.6 upbm affinity estimate (log intensity, higher = more binding, comparable within an allelic series); with HOXA4 [13] it was 9.86 upbm affinity estimate (log intensity, higher = more binding, comparable within an allelic series); with MSX2 [14], 9.38 upbm affinity estimate (log intensity, higher = more binding, comparable within an allelic series); in the assay with NKX2-4 [15], 9.69 upbm affinity estimate (log intensity, higher = more binding, comparable within an allelic series). Moreover, the binding signal in the assay with HOXC9 [16] is 9.64 upbm affinity estimate (log intensity, higher = more binding, comparable within an allelic series); with MSX2 [17] it was 9.56 upbm affinity estimate (log intensity, higher = more binding, comparable within an allelic series); with HOXA4 [18], 9.79 upbm affinity estimate (log intensity, higher = more binding, comparable within an allelic series).
As to CGCCCCTC, the binding signal with CRX [1] was 8.34 upbm affinity estimate (log intensity, higher = more binding, comparable within an allelic series); with CRX [3], 8.45 upbm affinity estimate (log intensity, higher = more binding, comparable within an allelic series); in the assay with CRX [2] it was 8.42 upbm affinity estimate (log intensity, higher = more binding, comparable within an allelic series).
Turning to AGTGTGTC, the binding signal was 8.28 upbm affinity estimate (log intensity, higher = more binding, comparable within an allelic series) in the assay with CRX [1]; 8.38 upbm affinity estimate (log intensity, higher = more binding, comparable within an allelic series) in the assay with CRX [3]; 8.38 upbm affinity estimate (log intensity, higher = more binding, comparable within an allelic series) with CRX [2].
Take CACGGCGA: the binding signal with CRX [1] was 8.27 upbm affinity estimate (log intensity, higher = more binding, comparable within an allelic series); with CRX [3], 8.25 upbm affinity estimate (log intensity, higher = more binding, comparable within an allelic series); in the assay with CRX [2], 8.27 upbm affinity estimate (log intensity, higher = more binding, comparable within an allelic series).
As to AATATTAC, the binding signal with CRX [1] was 10.1 upbm affinity estimate (log intensity, higher = more binding, comparable within an allelic series); with CRX [3], 9.84 upbm affinity estimate (log intensity, higher = more binding, comparable within an allelic series); with CRX [2], 9.61 upbm affinity estimate (log intensity, higher = more binding, comparable within an allelic series).
As for CTCTCTCC, the binding signal in the assay with CRX [1] is 8.11 upbm affinity estimate (log intensity, higher = more binding, comparable within an allelic series); in the assay with CRX [3] it was 8.15 upbm affinity estimate (log intensity, higher = more binding, comparable within an allelic series); in the assay with CRX [2], 8.3 upbm affinity estimate (log intensity, higher = more binding, comparable within an allelic series).
In the case of CTTAAGCC, the binding signal with CRX [1] is 12.7 upbm affinity estimate (log intensity, higher = more binding, comparable within an allelic series); with CRX [2], 11.9 upbm affinity estimate (log intensity, higher = more binding, comparable within an allelic series).
In the case of CGAGCACG, the binding signal with CRX [1] was 8.2 upbm affinity estimate (log intensity, higher = more binding, comparable within an allelic series); in the assay with CRX [3] it was 8.12 upbm affinity estimate (log intensity, higher = more binding, comparable within an allelic series); with CRX [2], 8.16 upbm affinity estimate (log intensity, higher = more binding, comparable within an allelic series).
As to CGCTAATC, the binding signal in the assay with CRX [1] is 12.8 upbm affinity estimate (log intensity, higher = more binding, comparable within an allelic series); with PITX2, 12.2 upbm affinity estimate (log intensity, higher = more binding, comparable within an allelic series); with CRX [2], 12.3 upbm affinity estimate (log intensity, higher = more binding, comparable within an allelic series).
As to AGCGGCCA, the binding signal with NKX2-4 [4] is 9.69 upbm affinity estimate (log intensity, higher = more binding, comparable within an allelic series); with NKX2-4 [7], 9.47 upbm affinity estimate (log intensity, higher = more binding, comparable within an allelic series); in the assay with NKX2-4 [8], 9.64 upbm affinity estimate (log intensity, higher = more binding, comparable within an allelic series); in the assay with PITX2, 8.04 upbm affinity estimate (log intensity, higher = more binding, comparable within an allelic series); with NKX2-4 [15] it was 9.57 upbm affinity estimate (log intensity, higher = more binding, comparable within an allelic series).
For CCCGGGCC, the binding signal in the assay with NKX2-4 [4] is 9.16 upbm affinity estimate (log intensity, higher = more binding, comparable within an allelic series); in the assay with NKX2-4 [7], 8.94 upbm affinity estimate (log intensity, higher = more binding, comparable within an allelic series); in the assay with PAX4 [19] it was 9.02 upbm affinity estimate (log intensity, higher = more binding, comparable within an allelic series); with PAX4 [20], 9.01 upbm affinity estimate (log intensity, higher = more binding, comparable within an allelic series); with NKX2-4 [8], 9.18 upbm affinity estimate (log intensity, higher = more binding, comparable within an allelic series); in the assay with HOXB6 [21] it was 8.77 upbm affinity estimate (log intensity, higher = more binding, comparable within an allelic series). Moreover, the binding signal with HOXA2 [22] was 7.21 upbm affinity estimate (log intensity, higher = more binding, comparable within an allelic series); with ALX3 [23] it was 7.64 upbm affinity estimate (log intensity, higher = more binding, comparable within an allelic series); in the assay with PAX4 [24], 9.07 upbm affinity estimate (log intensity, higher = more binding, comparable within an allelic series); in the assay with HOXA2 [25] it was 10.1 upbm affinity estimate (log intensity, higher = more binding, comparable within an allelic series); with PAX4 [26], 8.94 upbm affinity estimate (log intensity, higher = more binding, comparable within an allelic series); with ALX3 [27], 7.66 upbm affinity estimate (log intensity, higher = more binding, comparable within an allelic series). Moreover, the binding signal with NKX2-4 [15] was 9.15 upbm affinity estimate (log intensity, higher = more binding, comparable within an allelic series); with PAX4 [28] it was 8.97 upbm affinity estimate (log intensity, higher = more binding, comparable within an allelic series); in the assay with PROP1 [29], 6.58 upbm affinity estimate (log intensity, higher = more binding, comparable within an allelic series); with PROP1 [30], 6.56 upbm affinity estimate (log intensity, higher = more binding, comparable within an allelic series); in the assay with ALX3 [31] it was 7.63 upbm affinity estimate (log intensity, higher = more binding, comparable within an allelic series); with ALX3 [32], 7.64 upbm affinity estimate (log intensity, higher = more binding, comparable within an allelic series). In addition, the binding signal is 6.14 upbm affinity estimate (log intensity, higher = more binding, comparable within an allelic series) with PROP1 [33]; 9.08 upbm affinity estimate (log intensity, higher = more binding, comparable within an allelic series) with PAX4 [34]; 10.2 upbm affinity estimate (log intensity, higher = more binding, comparable within an allelic series) with HOXA2 [35]; 7.61 upbm affinity estimate (log intensity, higher = more binding, comparable within an allelic series) in the assay with ALX3 [36]; 7.08 upbm affinity estimate (log intensity, higher = more binding, comparable within an allelic series) with HOXA2 [37]; 8.77 upbm affinity estimate (log intensity, higher = more binding, comparable within an allelic series) with HOXB6 [38].
